# Test results published in PMC11006913.
# Target: PROP1 (Homo sapiens, UniProt O75360 56-141)
# Assay: PBM; 200 nM protein, PBS
# Settings: dsDNA, one strand shown
# Chain of PROP1 (Homo sapiens, UniProt O75360 56-141) (O75360 56-141): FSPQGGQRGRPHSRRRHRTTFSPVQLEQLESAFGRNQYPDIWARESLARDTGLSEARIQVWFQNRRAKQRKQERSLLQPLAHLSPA
row,Sequence,binding signal
1,CCGGGCTA,"6.87 upbm affinity estimate (log intensity, higher = more binding, comparable within an allelic series)"
2,CCGACCGG,"6.54 upbm affinity estimate (log intensity, higher = more binding, comparable within an allelic series)"
3,AGGGCCGC,"6.72 upbm affinity estimate (log intensity, higher = more binding, comparable within an allelic series)"
4,GTCAGGAC,"6.88 upbm affinity estimate (log intensity, higher = more binding, comparable within an allelic series)"
5,GGATGCAC,"6.71 upbm affinity estimate (log intensity, higher = more binding, comparable within an allelic series)"
6,ATATTTGC,"8.36 upbm affinity estimate (log intensity, higher = more binding, comparable within an allelic series)"
7,GGCATGAC,"6.69 upbm affinity estimate (log intensity, higher = more binding, comparable within an allelic series)"
8,AGACCGTC,"6.82 upbm affinity estimate (log intensity, higher = more binding, comparable within an allelic series)"
9,GCAAATAA,"9 upbm affinity estimate (log intensity, higher = more binding, comparable within an allelic series)"
10,AGGCTCCG,"6.78 upbm affinity estimate (log intensity, higher = more binding, comparable within an allelic series)"
11,GTGCGCCA,"6.79 upbm affinity estimate (log intensity, higher = more binding, comparable within an allelic series)"
12,AGCCTGGC,"6.55 upbm affinity estimate (log intensity, higher = more binding, comparable within an allelic series)"
13,CCCGCGCA,"6.78 upbm affinity estimate (log intensity, higher = more binding, comparable within an allelic series)"
14,GCCATGGC,"6.94 upbm affinity estimate (log intensity, higher = more binding, comparable within an allelic series)"
15,GGTAAATA,"8.63 upbm affinity estimate (log intensity, higher = more binding, comparable within an allelic series)"
16,GACATTAC,"8.23 upbm affinity estimate (log intensity, higher = more binding, comparable within an allelic series)"
17,GCTCCGCA,"6.82 upbm affinity estimate (log intensity, higher = more binding, comparable within an allelic series)"
18,GGAACGCC,"6.7 upbm affinity estimate (log intensity, higher = more binding, comparable within an allelic series)"
19,TGATTACA,"9.42 upbm affinity estimate (log intensity, higher = more binding, comparable within an allelic series)"
20,CCTTCGGC,"6.66 upbm affinity estimate (log intensity, higher = more binding, comparable within an allelic series)"

row,Sequence,binding signal
1,ACCGAGAG,"6.71 upbm affinity estimate (log intensity, higher = more binding, comparable within an allelic series)"
2,AGGCCAGG,"6.77 upbm affinity estimate (log intensity, higher = more binding, comparable within an allelic series)"
3,AATATGAA,"8.47 upbm affinity estimate (log intensity, higher = more binding, comparable within an allelic series)"
4,CCAGGGTC,"6.75 upbm affinity estimate (log intensity, higher = more binding, comparable within an allelic series)"
5,CGATGCCC,"6.76 upbm affinity estimate (log intensity, higher = more binding, comparable within an allelic series)"
6,AAGGGAGT,"6.58 upbm affinity estimate (log intensity, higher = more binding, comparable within an allelic series)"
7,GCTCCTCC,"6.62 upbm affinity estimate (log intensity, higher = more binding, comparable within an allelic series)"
8,CCGCACCC,"6.68 upbm affinity estimate (log intensity, higher = more binding, comparable within an allelic series)"
9,CGGCTCCA,"6.66 upbm affinity estimate (log intensity, higher = more binding, comparable within an allelic series)"
10,ACGGTAGG,"6.51 upbm affinity estimate (log intensity, higher = more binding, comparable within an allelic series)"
11,ATGCCAGC,"6.71 upbm affinity estimate (log intensity, higher = more binding, comparable within an allelic series)"
12,ATTATGGG,"9.26 upbm affinity estimate (log intensity, higher = more binding, comparable within an allelic series)"
13,CACGACGA,"6.69 upbm affinity estimate (log intensity, higher = more binding, comparable within an allelic series)"
14,GGAGCAGA,"6.75 upbm affinity estimate (log intensity, higher = more binding, comparable within an allelic series)"
15,GGCCACCA,"6.96 upbm affinity estimate (log intensity, higher = more binding, comparable within an allelic series)"
16,CTCAGCGC,"6.82 upbm affinity estimate (log intensity, higher = more binding, comparable within an allelic series)"
17,AATTCAAC,"8.25 upbm affinity estimate (log intensity, higher = more binding, comparable within an allelic series)"
18,CCTGTTAG,"8.32 upbm affinity estimate (log intensity, higher = more binding, comparable within an allelic series)"
19,AACTAAAT,"9.34 upbm affinity estimate (log intensity, higher = more binding, comparable within an allelic series)"
20,CCCGGGAA,"6.78 upbm affinity estimate (log intensity, higher = more binding, comparable within an allelic series)"

# Target: PROP1 (Homo sapiens, UniProt O75360 56-141, R99H)
# Assay: PBM; 200 nM protein, PBS
# Settings: dsDNA, one strand shown
# Chain of PROP1 (Homo sapiens, UniProt O75360 56-141, R99H) (O75360 56-141 R99H): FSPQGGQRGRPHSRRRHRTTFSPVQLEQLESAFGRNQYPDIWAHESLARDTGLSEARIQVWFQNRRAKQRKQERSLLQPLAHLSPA
row,Sequence,binding signal
1,CCGGGCTA,"6.89 upbm affinity estimate (log intensity, higher = more binding, comparable within an allelic series)"
2,CCGACCGG,"6.6 upbm affinity estimate (log intensity, higher = more binding, comparable within an allelic series)"
3,AGGGCCGC,"6.82 upbm affinity estimate (log intensity, higher = more binding, comparable within an allelic series)"
4,GTCAGGAC,"6.96 upbm affinity estimate (log intensity, higher = more binding, comparable within an allelic series)"
5,GGATGCAC,"6.74 upbm affinity estimate (log intensity, higher = more binding, comparable within an allelic series)"
6,ATATTTGC,"7.99 upbm affinity estimate (log intensity, higher = more binding, comparable within an allelic series)"
7,GGCATGAC,"6.75 upbm affinity estimate (log intensity, higher = more binding, comparable within an allelic series)"
8,AGACCGTC,"6.83 upbm affinity estimate (log intensity, higher = more binding, comparable within an allelic series)"
9,GCAAATAA,"8.48 upbm affinity estimate (log intensity, higher = more binding, comparable within an allelic series)"
10,AGGCTCCG,"6.73 upbm affinity estimate (log intensity, higher = more binding, comparable within an allelic series)"
11,GTGCGCCA,"6.83 upbm affinity estimate (log intensity, higher = more binding, comparable within an allelic series)"
12,AGCCTGGC,"6.87 upbm affinity estimate (log intensity, higher = more binding, comparable within an allelic series)"
13,CCCGCGCA,"6.9 upbm affinity estimate (log intensity, higher = more binding, comparable within an allelic series)"
14,GCCATGGC,"6.8 upbm affinity estimate (log intensity, higher = more binding, comparable within an allelic series)"
15,GGTAAATA,"8.23 upbm affinity estimate (log intensity, higher = more binding, comparable within an allelic series)"
16,GACATTAC,"7.84 upbm affinity estimate (log intensity, higher = more binding, comparable within an allelic series)"
17,GCTCCGCA,"6.82 upbm affinity estimate (log intensity, higher = more binding, comparable within an allelic series)"
18,GGAACGCC,"6.87 upbm affinity estimate (log intensity, higher = more binding, comparable within an allelic series)"
19,TGATTACA,"8.57 upbm affinity estimate (log intensity, higher = more binding, comparable within an allelic series)"
20,CCTTCGGC,"6.64 upbm affinity estimate (log intensity, higher = more binding, comparable within an allelic series)"
